Compound activity (PubChem BioAssay)
GLP-1R agonist = qHTS of GLP-1 Receptor Agonists. HEK293 GLP-1R CRE-luciferase, luminescence, 4-6 h; cells express a hypersensitive GLP-1R form. 0.007% of 380,000 active. Potency, µM (series often up to 45.6 µM), for inactives: top-dose activation, usual class: activators; further: % of control where 0% means no effect
Target sequence (P43220 whole entry, looked up): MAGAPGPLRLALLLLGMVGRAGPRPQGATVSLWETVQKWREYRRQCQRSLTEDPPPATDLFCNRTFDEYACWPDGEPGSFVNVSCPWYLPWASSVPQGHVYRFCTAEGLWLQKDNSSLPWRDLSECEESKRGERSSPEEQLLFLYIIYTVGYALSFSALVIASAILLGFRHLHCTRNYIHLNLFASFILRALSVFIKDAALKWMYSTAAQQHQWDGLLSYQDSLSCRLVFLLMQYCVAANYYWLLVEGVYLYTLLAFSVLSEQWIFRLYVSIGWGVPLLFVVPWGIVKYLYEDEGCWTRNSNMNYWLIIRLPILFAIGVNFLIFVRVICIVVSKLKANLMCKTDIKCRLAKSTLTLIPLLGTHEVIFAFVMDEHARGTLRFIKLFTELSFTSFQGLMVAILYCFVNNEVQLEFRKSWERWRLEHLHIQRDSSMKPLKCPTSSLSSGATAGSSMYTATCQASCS
a7 integrin act = qHTS for Activators of Integrin-Mediated Alleviation for Muscular Dystrophy | alpha7betagal myoblasts, beta-gal FDG fluorescence, 48 h | Potency, µM (series often up to 38.3 µM), for the others: top-dose activation, most hits filed as activators | 0.064% of 350,000 active | AID 624291, 2012;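 further: 100% = response of the positive control SU9516; nearly all actives have a fitted effect of over 60% in size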
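Alpha7betagal+/- myoblasts (passage 13) were plated 16-24 hr, then exposed to compounds (1:260 dilution of DMSO stock) for 48 hours at 37C. After MPER lysis, β-galactosidase reporter activity was read as FDG fluorescence (ex 480/em 540) after 30 minutes.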
BRCA1 expr up = qHTS Assay to Identify Small Molecule Activators of BRCA1 Expression; MCF7-BRCA1-FFLuc reporter, luminescence, 48 h; response scale: scaled: vehicle 0%, 10 µM genistein 100%; AID 624202, 2012; Potency, µM (top dose mostly 46.1 µM), inactives show top-dose activation, hits mostly activators; 1.1% of 380,000 active; further: nearly all actives have a fitted effect of over 80% in size
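MCF7-BRCA1-FFLuc cells, 2000/well in phenol-red-free MEM, attached 2 h then treated 48 h at 37 C. Luciferase luminescence read 15 min after reagent; normalized to genistein maximum activation (10microM) and DMSO, concentration-response fitted.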
GLP-1R inv ag = qHTS of GLP-1 Receptor Inverse Agonists (Inhibition Mode). Glucagon-like peptide 1 receptor (Homo sapiens), P43220. HEK293 GLP-1R CRE-luciferase, luminescence, 24 h; GLP-1R form is constitutively active. Potency, µM (series often up to 38.3 µM), for inactives: at the highest dose activity change, negative = inhibition, actives largely listed as inhibitors. 1.6% of 410,000 active. AID 624417, 2012; further: on the % scale 0 is the no-effect control and ±100 the full control effect; nearly all actives have a fitted effect of over 55% in size
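Assay principle: reduced luminescence from a cAMP-responsive reporter in HEK293 cells co-expressing a constitutively active GLP-1R. Conditions: 24 hr compound incubation, 37 deg C, 5% CO2.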
GLP1R cytotox = qHTS of GLP-1 Receptor Inverse Agonists: Cytotox Screen | HEK293 cAMP-luciferase reporter cells, luminescence, 24 h | 0.13% of 410,000 active | Potency, µM (series often up to 38.3 µM), for inactives: at the top dose activity change, negative = inhibition, hits mostly inhibitors;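 further: loss of luciferase light is scored as toxicity; on the % scale 0 is the no-effect control and ±100 the full control effect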
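Compound-treated cells are incubated 24 hr at 37 deg C under 5% CO2 after a 12 hour attachment period, then luciferase detection reagent is added and luminescence is measured following 12 min at room temperature; lowered signal indicates toxicity.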
* hit, by the source's call; ? = inconclusive; nt = no result given. The list is not random: actives were taken first. Their share in the collection is about 2.7%. The call rests on the fitted dose curve; in most records, active means well fitted curve in the direction sought with a large enough effect; inconclusive means small, poorly fitted or top-dose-only effect, or another doubt; inactive means no such curve, though single readings can be large; an effect the other way counts as inactive or inconclusive. Potency means the concentration at half of the fitted maximal effect.

SMILES	GLP-1R agonist	a7 integrin act	BRCA1 expr up	GLP-1R inv ag	GLP1R cytotox
C[C@]12CC[C@@H]3c4ccc(O)cc4CC[C@H]3[C@@H]1CCC2OC(=O)CCC1CCCC1 (some centres not stated)	0%	nt	nt	nt	nt
CC1=C(C(=O)Nc2ccccc2C(=O)NC2CCCCC2C)SCCO1 (configuration not stated)	1%	17%	15%	10µM*	0%
COc1cccc([C@@H]2Oc3ccc(Br)cc3C(=O)[C@H]2OC(=O)NC2CCCC2)c1	-3%	-45%	-48%	11µM*	0%
COc1ccc2cnn(-c3ccc(OC(F)(F)Cl)cc3)c(=O)c2c1OC	7%	14%	12%	11%	2%
COc1ccc(S(=O)(=O)N(C(=O)c2ccncc2)c2ccc3oc(C)c(C(C)=O)c3c2)cc1	nt	nt	nt	3.2µM*	-25%
COc1cccc(/C=C/C(=O)OCC(=O)NCCC2=CCCCC2)c1OC	13%	-39%	6%	-21%	-3%
CCC1CCCCN1C(=O)CSc1nnc(-c2cccc(Cl)c2)o1 (configuration not stated)	-1%	0%	10µM*	?	-9%
COc1ccc(NC(=S)c2ccccc2)cc1	2%	13%	7.9µM*	11%	-7%
CC(=O)c1ccc(NC(=O)c2cccc(S(=O)(=O)N3CCN(C)CC3)c2)cc1	10%	1%	11µM*	-17%	2%
CN1OC[C@@H]2CN[C@H](c3cccc(-c4ccc(C#N)cc4)c3)C[C@@H]21	2%	37%	0%	13%	-5%
COc1ccc(NC(=O)C(Cc2ccccc2)NS(=O)(=O)c2ccc3c(c2)CCN3C(C)=O)cc1 (configuration not stated)	nt	nt	nt	13%	4%
Cc1cccc(NC(=O)C(=O)NCC(c2cccnc2)N2CCN(Cc3ccccc3)CC2)c1 (configuration not stated)	nt	nt	nt	11%	-5%
CN(C)Cc1cc(C(C)(C)c2ccccc2)ccc1O	-2%	-24%	-12%	10µM*	-8%
Fc1ccc(-n2cc(-c3ccccc3)c3c(N4CCOCC4)ncnc32)cc1	7%	14%	-43%	?	-3%
Cc1cc(C(=O)CSc2cccc[n+]2[O-])c(C)n1-c1ccccc1	-5%	-34%	?	?	?
C/C(=N\NC(=S)NCCc1ccccc1)c1ccc(Cl)cc1	?	-5%	-39%	10µM*	?
Cc1nn(-c2ccccc2)c2c1C(=O)N(Cc1ccccc1)C(=O)C(C)(C)C2	-12%	6%	-50%	?	-7%
COc1c(C)cccc1C(=O)Nc1ccc(N2CCN(S(C)(=O)=O)CC2)cc1	-5%	-12%	3.5µM*	1%	2%
CCOC(=O)c1ccccc1NC(=O)CSc1nc2cn(CC)nc2c(=O)n1Cc1ccc(Cl)cc1	0%	nt	5%	12%	2%
COc1cc(-c2nn3c(C4CCCCC4)nnc3s2)cc(OC)c1OC	2%	4%	-37%	41%	17%
Nc1nc(-c2ccc(Cl)cc2)c(S(=O)(=O)c2ccccc2)s1	6%	?	-10%	8.9µM*	6%
C[C@@H]1CC=C[C@H]2[C@H]1C(=O)N(Cc1ccccc1)[C@H]2c1cccc([N+](=O)[O-])c1	1%	-30%	0%	7.1µM*	2%
S=C(Nc1ccccn1)Nc1ccccc1Cl	14%	?	100%	?	6.3µM*
Cc1ccc2ncc(C(=O)NCc3ccccc3Cl)c(=O)n2c1	nt	nt	nt	18%	18%
COc1ccc(OC)c(NC(=O)CN(c2ccc(C(C)C)cc2)S(=O)(=O)c2c(C)noc2C)c1	0%	11%	-77%	?	-17%
